{"source": "PubChem BioAssay AID588592", "about": "(Sanford-Burnham Center for Chemical Genomics, 2011)", "note": "The other results are listed elsewhere or left out. A number with no mark means an inactive call. No rule for the calls is given here.", "data": [{"test": "fluorescence interference of Apaf-1 activator hits, dose response, artefact control for Apaf-1 activator project (AID 588592)", "settings": "fluorescence interference counterscreen, Apaf-1 activator assay", "units": {"EC50": "µM"}, "values": [{"smiles": "CCN(CC)CCOc1ccc2c(c1)C(=NNC(=O)c1ccccn1)c1cc(OCCN(CC)CC)ccc1-2", "EC50": "> 100"}, {"smiles": "C=CC1=C(C(=O)O)N2C(=O)[C@@H](NC(=O)/C(=N\\OCC(=O)O)c3csc(N)n3)[C@H]2SC1", "EC50": "> 100"}, {"smiles": "C=CC1=C(C(=O)O)N2C(=O)[C@@H](NC(=O)/C(=N/OCC(=O)O)c3csc(N)n3)[C@H]2SC1", "EC50": "> 100"}, {"smiles": "C=C(C)C(=O)Nc1cccc(C2=NOC3(C2)C[C@H](C(N)=O)N(C(=O)C(c2ccccc2)c2ccccc2)C3)c1", "note": "(some centres undefined)", "EC50": "> 100"}]}]}
